# Measurements from PubChem BioAssay (NCATS).
# Inconclusive results are not listed. A call without a number means that no potency is given here. Unmarked numbers belong to inactive results. The source made the active and inactive calls. Calls follow the shape of the dose curve; as a rule, active = well fitted cell-killing curve with a large enough effect; inconclusive = small, poorly fitted or top-dose-only effect, or effect the other way; inactive = flat fitted curve, though single readings scatter.
# Legend:
# Experiment in all cases: Primary qHTS to identify gynecologic anti-cancer compounds using libraries of approved drugs and bioactive compounds (AID 1345084); also: nearly all actives have a fitted effect of over 55% in size
# C33A = settings: Gynecologic cancer cell panel viability, ATPlite luminescence, 48 h; series mostly up to 57.5 µM
# Outline: (§1)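 In this quantitative HTS, cell killing is estimated from loss of ATP-dependent luciferase light. Cells see five compound concentrations over a 48 h exposure.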
# CASKI = settings: Gynecologic cancer cell panel viability, ATPlite luminescence, 48 h; series mostly up to 57.5 µM
# Outline: as §1
# Es-2 = settings: Gynecologic cancer cell panel viability, ATPlite luminescence, 48 h; series mostly up to 57.5 µM
# Outline: as §1
# HeLa = settings: Gynecologic cancer cell panel viability, ATPlite luminescence, 48 h; series mostly up to 57.5 µM
# Outline: as §1
# Hek293T = settings: Gynecologic cancer cell panel viability, ATPlite luminescence, 48 h, control line for the selectivity index; series mostly up to 57.5 µM
# Outline: as §1
# JEG-3 = settings: Gynecologic cancer cell panel viability, ATPlite luminescence, 48 h; series mostly up to 57.5 µM
# Outline: as §1
# OV90 = settings: Gynecologic cancer cell panel viability, ATPlite luminescence, 48 h; series mostly up to 57.5 µM
# Outline: as §1
# SKOV3 = settings: Gynecologic cancer cell panel viability, ATPlite luminescence, 48 h; series mostly up to 57.5 µM
# Outline: as §1
# Tov-21-G = settings: Gynecologic cancer cell panel viability, ATPlite luminescence, 48 h; series mostly up to 57.5 µM
# Outline: as §1
# Tov112D = settings: Gynecologic cancer cell panel viability, ATPlite luminescence, 48 h; series mostly up to 57.5 µM
# Outline: as §1
# PA-1 = settings: Gynecologic cancer cell panel viability, ATPlite luminescence, 48 h; series mostly up to 57.5 µM
# Outline: as §1
# Potency is read from the fitted curve at half-maximal effect.
compound,measurement,setting,value
C/C=C\NC(=O)C1NC(=O)C(CC(N)=O)NC(=O)C(NC(=O)C(=O)C(C)CC)Cc2ccc(O)c(c2)-c2cccc3c2NC(=O)C3(O)C1O (stereo unspecified),Potency,C33A,inactive
same,Potency,CASKI,inactive
same,Potency,Es-2,inactive
same,Potency,HeLa,inactive
same,Potency,Hek293T,inactive
same,Potency,JEG-3,inactive
same,Potency,OV90,inactive
same,Potency,SKOV3,inactive
same,Potency,Tov-21-G,4.47 µM (active)
same,Potency,Tov112D,inactive
CN(C)CCn1cc(-c2ccc(F)cc2)c(-n2cccc2)n1,Potency,C33A,inactive
same,Potency,CASKI,inactive
same,Potency,Es-2,inactive
same,Potency,HeLa,inactive
same,Potency,Hek293T,inactive
same,Potency,JEG-3,inactive
same,Potency,OV90,inactive
same,Potency,PA-1,inactive
same,Potency,Tov-21-G,inactive
same,Potency,Tov112D,inactive
CC(=O)OC1CC(O)(C(C)C)C2C(OC(=O)c3ccc(O)cc3)C=C(C)C(=O)CC12C (stereo unspecified),Potency,C33A,inactive
same,Potency,CASKI,inactive
same,Potency,Es-2,inactive
same,Potency,HeLa,inactive
same,Potency,Hek293T,inactive
same,Potency,JEG-3,inactive
same,Potency,PA-1,inactive
same,Potency,SKOV3,inactive
same,Potency,Tov-21-G,inactive
same,Potency,Tov112D,inactive
C[C@H]1CC[C@@]2(OC1)O[C@H]1CC3[C@@H]4CC[C@@H]5C[C@@H](O[C@@H]6O[C@H](CO)[C@@H](O[C@@H]7O[C@@H](C)[C@H](O)[C@@H](O)[C@H]7O)[C@H](O)[C@H]6O[C@@H]6O[C@H](CO)[C@@H](O)[C@H](O)[C@H]6O)CC[C@]5(C)C4CC[C@]3(C)[C@H]1[C@@H]2C (stereo partly specified),"activity change, negative = cytotoxicity",C33A,-15.7% [at 11.6 µM]
same,"activity change, negative = cytotoxicity",CASKI,2.17% [at 11.6 µM]
same,"activity change, negative = cytotoxicity",Es-2,0.261% [at 11.6 µM]
same,"activity change, negative = cytotoxicity",HeLa,24.8% [at 11.6 µM]
same,"activity change, negative = cytotoxicity",Hek293T,-22.5% [at 11.6 µM]
same,"activity change, negative = cytotoxicity",JEG-3,3.99% [at 11.6 µM]
same,"activity change, negative = cytotoxicity",OV90,-17.7% [at 11.6 µM]
same,"activity change, negative = cytotoxicity",SKOV3,-15.8% [at 11.6 µM]
same,"activity change, negative = cytotoxicity",Tov-21-G,-2.16% [at 11.6 µM]
same,"activity change, negative = cytotoxicity",Tov112D,-1.68% [at 11.6 µM]
Cc1ccc(NC(=O)N2CCN(c3nc(N)nc4sc(-c5cccnc5)nc34)CC2)cc1,Potency,C33A,inactive
same,Potency,CASKI,inactive
same,Potency,Es-2,inactive
same,Potency,HeLa,inactive
same,Potency,Hek293T,inactive
same,Potency,JEG-3,inactive
same,Potency,OV90,inactive
same,Potency,Tov-21-G,inactive
same,Potency,Tov112D,inactive
Cc1cn(CCN2CCN(c3ccccc3-c3cc(C#N)cc(C(=O)NCCCN4CCCC4)c3)CC2)c2ccccc12,Potency,C33A,inactive
same,Potency,CASKI,inactive
same,Potency,Es-2,inactive
same,Potency,HeLa,inactive
same,Potency,Hek293T,inactive
same,Potency,JEG-3,inactive
same,Potency,PA-1,inactive
same,Potency,SKOV3,inactive
same,Potency,Tov-21-G,inactive
same,Potency,Tov112D,inactive
CNC(=O)c1cc(Oc2ccc(NC(=O)c3cccc(C(F)(F)F)c3)cc2)ccn1,Potency,C33A,inactive
same,Potency,CASKI,inactive
same,Potency,Es-2,inactive
same,Potency,HeLa,inactive
same,Potency,Hek293T,inactive
same,Potency,JEG-3,inactive
same,Potency,OV90,inactive
same,Potency,Tov-21-G,inactive
same,Potency,Tov112D,inactive
O=C(Nc1ccc(-c2ccc(Cl)c(Cl)c2)cc1)C1=C(O)c2ccccc2S(=O)(=O)N1,Potency,C33A,inactive
same,Potency,CASKI,inactive
same,Potency,Es-2,inactive
same,Potency,HeLa,inactive
same,Potency,JEG-3,inactive
same,Potency,OV90,inactive
same,Potency,SKOV3,inactive
same,Potency,Tov-21-G,inactive
same,Potency,Tov112D,inactive
CC(NC(=O)Cc1cc(F)cc(F)c1)C(=O)NC1C(=O)N(C)c2ccccc2-c2ccccc21 (stereo unspecified),Potency,C33A,inactive
same,Potency,CASKI,inactive
same,Potency,Es-2,inactive
same,Potency,HeLa,inactive
same,Potency,Hek293T,inactive
same,Potency,JEG-3,inactive
same,Potency,OV90,inactive
same,Potency,Tov-21-G,inactive
same,Potency,Tov112D,inactive
CC(C)c1ccccc1OC(=O)NCCc1ccc2ccccc2c1,Potency,C33A,inactive
same,Potency,CASKI,inactive
same,Potency,Es-2,inactive
same,Potency,HeLa,inactive
same,Potency,Hek293T,inactive
same,Potency,JEG-3,inactive
same,Potency,OV90,inactive
same,Potency,PA-1,inactive
same,Potency,Tov-21-G,inactive
same,Potency,Tov112D,inactive
C=C(C)[C@@H]1CC[C@]2(C(=O)O)CC[C@]3(C(=O)O)[C@H](CCC4[C@@]5(C)CCC(=O)C(C)(C)C5CC[C@]43C)C12 (stereo partly specified),Potency,C33A,inactive
same,Potency,CASKI,inactive
same,Potency,Es-2,inactive
same,Potency,HeLa,inactive
same,Potency,Hek293T,inactive
same,Potency,JEG-3,inactive
same,Potency,OV90,inactive
same,Potency,PA-1,inactive
same,Potency,Tov-21-G,inactive
same,Potency,Tov112D,inactive
N#Cc1ccc(-c2ccc(S(=O)(=O)Nc3cccc(N)n3)cc2)cc1,Potency,C33A,inactive
same,Potency,CASKI,inactive
same,Potency,Es-2,inactive
same,Potency,HeLa,inactive
same,Potency,JEG-3,inactive
same,Potency,OV90,inactive
same,Potency,PA-1,inactive
same,Potency,Tov-21-G,inactive
same,Potency,Tov112D,inactive
CCO[C@H]1CN(C2CCC(O)(c3ccc4c(c3)OCO4)CC2)C[C@@H]1NC(=O)CNC(=O)c1cccc(C(F)(F)F)c1 (stereo partly specified),Potency,C33A,inactive
same,Potency,CASKI,inactive
same,Potency,Es-2,inactive
same,Potency,HeLa,inactive
same,Potency,Hek293T,inactive
same,Potency,JEG-3,inactive
same,Potency,OV90,inactive
same,Potency,PA-1,inactive
same,Potency,Tov-21-G,inactive
same,Potency,Tov112D,inactive
C=C(C)C1CC(O)C(C)C12CC(O)C1(C)OC1C2O (stereo unspecified),Potency,C33A,11.2 µM (active)
same,Potency,CASKI,12.6 µM (active)
same,Potency,Es-2,8.91 µM (active)
same,Potency,HeLa,14.1 µM (active)
same,Potency,JEG-3,28.2 µM (active)
same,Potency,OV90,7.08 µM (active)
same,Potency,PA-1,8.91 µM (active)
same,Potency,SKOV3,7.94 µM (active)
C=C1C(=O)O[C@@H]2C[C@@]3(C)CCCC(=C)[C@]3(O)C[C@H]12,Potency,C33A,inactive
same,Potency,CASKI,inactive
same,Potency,Es-2,inactive
same,Potency,HeLa,inactive
same,Potency,JEG-3,inactive
same,Potency,OV90,inactive
same,Potency,SKOV3,inactive
same,Potency,Tov112D,inactive
CCCCCCCCC(=O)N[C@H](CN1CCCC1)[C@H](O)c1ccc2c(c1)OCCO2,Potency,C33A,inactive
same,Potency,CASKI,inactive
same,Potency,Es-2,inactive
same,Potency,HeLa,inactive
same,Potency,JEG-3,inactive
same,Potency,PA-1,inactive
same,Potency,Tov-21-G,inactive
same,Potency,Tov112D,inactive
COc1cc2c(cc1OC)CN(C(=O)/C=C/c1c(-c3ccccc3)n(C)c3ncccc13)CC2,Potency,C33A,inactive
same,Potency,CASKI,inactive
same,Potency,Es-2,inactive
same,Potency,HeLa,inactive
same,Potency,JEG-3,inactive
same,Potency,OV90,inactive
same,Potency,PA-1,inactive
same,Potency,Tov112D,inactive
CC(C)(C[C@@](O)(Cc1cc2ccncc2[nH]1)C(F)(F)F)c1cc(F)ccc1O,Potency,C33A,inactive
same,Potency,CASKI,inactive
same,Potency,Es-2,inactive
same,Potency,HeLa,inactive
same,Potency,JEG-3,inactive
same,Potency,OV90,inactive
same,Potency,PA-1,inactive
same,Potency,Tov-21-G,inactive
same,Potency,Tov112D,inactive
